High-throughput results: PubChem BioAssay, several laboratories
UBC13 polyUb = human UBC13 polyubiquitination inhibition; UBC13 polyubiquitin chain formation, TR-FRET; inhibition, % at 20 µM; 0.47% of 330,000 active; AID 485273; in the data active = inhibition above about 45%, passing the limit was not always enough; inconclusive = no clear call, values can overlap the other calls
Target sequence (P61088 whole entry, looked up): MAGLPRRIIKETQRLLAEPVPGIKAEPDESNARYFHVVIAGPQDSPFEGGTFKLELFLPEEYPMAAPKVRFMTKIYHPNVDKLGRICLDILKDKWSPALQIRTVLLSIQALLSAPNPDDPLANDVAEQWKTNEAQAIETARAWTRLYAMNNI
CR mimetic SO = caloric restriction mimetics inhibiting age-related superoxide in yeast; S. cerevisiae aged cells, superoxide DHE fluorescence; active compounds read low; superoxide response (% of plate mean), % at 10 µM; 0.18% of 330,000 active; AID 2690;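 active = superoxide response under a set limit, about three screen SD below normal, cut at about 65% in these data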;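 also: yeast aged for seven days with compound at 30 °C before DHE staining; 100% = average MFI of all compound-treated wells on the plate with controls excluded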
NR3A LBD binder = NR3A (human) ligand-binding domain modulation. NR3A LBD differential scanning fluorimetry, Tm shift; 0% = protein alone, 100% = glycine-bound protein. Tm shift relative to glycine control, % at 25 µM. 2.5% of 340,000 active. AID 1259313;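 active = melting temperature shift of at least 10% of the positive control shift, at one fixed dose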
dFosB activator = mouse delta FosB homodimer activation; P13346; purified delta FosB, TAMRA-CDK5 oligo fluorescence polarization; percent of positive-control signal above neutral wells; activation, % at 25 µM; 0.99% of 340,000 active; AID 493131;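 active = mean activation above about 17%, with every replicate also reaching it, limit read from the data, passing the limit was not always enough; inconclusive = only one of the two conditions met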
Target sequence (P13346 whole entry, looked up): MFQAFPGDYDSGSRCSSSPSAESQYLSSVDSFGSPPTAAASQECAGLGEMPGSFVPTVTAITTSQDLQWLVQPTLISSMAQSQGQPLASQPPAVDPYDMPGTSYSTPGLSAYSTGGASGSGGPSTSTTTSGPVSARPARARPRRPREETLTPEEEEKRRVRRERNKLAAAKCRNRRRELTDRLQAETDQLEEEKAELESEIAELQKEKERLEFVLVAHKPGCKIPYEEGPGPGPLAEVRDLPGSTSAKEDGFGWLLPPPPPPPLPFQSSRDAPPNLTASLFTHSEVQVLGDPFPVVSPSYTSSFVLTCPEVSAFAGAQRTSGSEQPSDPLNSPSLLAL
NALP1 inh = NALP1 inhibition. S. cerevisiae NALP1/ASC/caspase-1 growth, X-gal OD620, 72 h. inhibition, % at 10 µM. 0.61% of 280,000 active. AID 2071; in the data active = inhibition mostly above about 24%, no sharp cut-off; inactive = mostly below about 32%
An asterisk follows results filed as active; ? = inconclusive; nt = not tested or not shown. Compounds with a hit are over-represented: about 4.3% of the library has one in this group of screens.

SMILES	UBC13 polyUb	CR mimetic SO	NR3A LBD binder	dFosB activator	NALP1 inh
CCCNc1ncc2c(=O)[nH][nH]c(=O)c2n1	nt	nt	0.2	0.1	nt
CC1Cc2ccccc2N1C(=O)Cn1cnc2c1c(=O)n(C)c(=O)n2C (stereo unspecified)	-2.5	89.2	0.2	1.7	16.6
CCCCNC(=O)CSc1nnc(Cc2ccc(Cl)c(Cl)c2)c(=O)[nH]1	0.3	92.0	-0.2	-11.7	1.3
Cc1ccc(N=Nc2ccc(O)c(/C=N\NC(=O)c3ccc(N)cc3)c2)cc1C	-22.4	70.9	0.9	46.8*	-5.1
COc1ccc(NC(=O)C2CCCN(S(=O)(=O)c3ccc4[nH]c(=O)ccc4c3)C2)cc1OC (stereo unspecified)	-1.5	85.8	1.5	-2.3	3.2
COc1ccc2ccccc2c1CNC(=O)CC1C(=O)NCCN1CC(C)(C)C (stereo unspecified)	-12.6	100.2	-1.2	-3.2	nt
CCOC(=O)c1c(N)nn(C(=O)C(C)C)c1-c1ccccc1	13.5	102.2	-2.1	4.0	37.5*
Cc1ccc(NC(=O)COC(=O)COc2ccc(Cl)cc2)c([N+](=O)[O-])c1	-15.3	102.9	-2.1	2.9	22.9
CNC(=O)c1nnsc1S(=O)c1ccc(Cl)cc1 (stereo unspecified)	8.0	nt	0.6	-4.2	92.7*
O=C(CSc1ccccn1)Nc1ccc2c(c1)oc1ccccc12	3.5	103.2	26.0*	-4.8	42.2
CC(=O)c1c(O)cc(C(C)C)n(-c2ccccc2)c1=O	8.5	97.7	11.5*	3.0	8.3
O=C(CCN1CCN(C(c2ccccc2)c2ccccc2)CC1)N/N=C/c1ccc(O)cc1O	-17.1	92.0	-15.7	36.7*	6.2
NC(=O)c1c(/N=C/c2cccnc2)sc2c1CCCC2	9.6	96.2	11.0*	nt	14.5
CCOC(=O)CSC1=Nc2ccccc2C2=NC(CC(=O)NCc3ccccc3)C(=O)N12 (stereo unspecified)	-7.6	114.3	-0.9	-6.8	14.5
CC1CCCCC1NC(=O)/C(C#N)=C/c1ccc2c(c1)OCCO2 (stereo unspecified)	0.6	84.7	13.1*	nt	25.7
Cc1ccc2cccc(Oc3ncnc4scc(-c5ccc(Cl)cc5)c34)c2n1	-14.3	103.6	11.2*	-6.4	48.7
COc1ccc(Nc2nc(-c3cccc(OC)c3O)nc3ccccc23)cc1	1.7	100.3	11.4*	-9.5	4.5
COC(=O)c1ccc2c(=O)n(CCCCCC(=O)N3CCN(c4ccccc4)CC3)c(=O)[nH]c2c1	0.5	106.9	3.8	-4.4	-3.2
CC(C)n1nnnc1SCC(=O)N1CCN(Cc2ccc3c(c2)OCCO3)CC1	-8.9	96.8	0.4	0.2	nt
COc1ccc2c(c1)Cc1sc(NC(=O)c3ccccc3)nc1-2	-13.9	91.7	10.1*	2.2	12.4
COC(=O)c1cc(NC(=O)/C=C/c2ccccc2)ccc1O	-2.6	89.6	nt	nt	-16.3
CCCN(CCC)CCCNC(=S)Nc1ccc2nc3n(c(=O)c2c1)CCCCC3	-15.6	88.7	-3.9	0.2	4.7
CCOc1ccc(NC(=S)Nc2ccc3nsnc3c2)cc1	-1.6	104.8	22.2*	-12.3	21.9
CCN(CC(=O)Nc1c(F)cccc1F)C(=O)/C=C/c1ccc2c(c1)OCO2	-8.3	89.7	1.6	-1.7	nt
NC(N)=N/N=C/c1cccc(Cl)c1Cl	-0.7	104.9	0.7	-11.8	29.9
SMILES	UBC13 polyUb	CR mimetic SO	NR3A LBD binder	dFosB activator	NALP1 inh
CCC(c1ccccc1)c1nc(-c2cccnc2)no1 (stereo unspecified)	-9.0	88.1	12.2*	-3.4	27.4
CN(C)CCNC(=O)C(=O)NCC1OCCN1S(=O)(=O)c1ccc([N+](=O)[O-])cc1 (stereo unspecified)	10.9	100.3	-0.8	3.4	16.4
COc1ccc(/C=C/C(=O)NC(=S)Nc2ccc(S(=O)(=O)N=C(N)N)cc2)cc1OC	-22.2	92.7	4.1	63.4*	9.5
O=c1[nH]c(O)c(/C=C2\C=Nc3ccc(Br)cc32)[nH]1	-6.4	111.0	41.5*	0.7	-11.2
CC(=O)Nc1ccc(S(=O)(=O)N2CCN(Cc3cccs3)CC2)cc1	1.3	98.9	-0.3	-8.3	26.3*
Nc1ncc(Br)cc1S(=O)(=O)NCCC(=O)Nc1cccc(Cl)c1	15.6	112.5	22.5*	-5.7	-2.9
Cc1nn(C)cc1/C=N/NC(=O)Cn1nccc1C	-4.4	99.6	-7.2	1.6	16.4
Cc1ccnc(NC(=S)N2CCN(c3cccc(C(F)(F)F)c3)CC2)c1	13.3	85.2	0.4	-8.8	-10.7
Cc1cccc(NC(=O)c2nc[nH]c2C(=O)Nc2cccc(C)c2)c1	5.4	85.5	-8.7	-2.2	11.8
COc1cccc(-c2nc3ccccc3s2)c1	3.9	92.7	2.9	-13.8	-8.5
N#C/C(C(=O)Oc1ccccc1)=C1\C=Cc2ccccc2N1	12.4	113.8	20.1*	-0.9	8.4
C=C(C)COc1ccc(-c2ncnc(C(F)(F)F)c2-c2ccc(OC)cc2)c(O)c1	-11.5	119.6	-1.0	-6.9	-12.4
CC1(C)OC(=O)C=C[C@]2(C)[C@H]3CC[C@@]4(C)[C@H](C(=O)O)OC(=O)[C@H]5O[C@]54[C@]3(C)C(=O)C[C@@H]12	-2.2	90.2	2.6	0.6	nt
O=[N+]([O-])c1ccc(C=NN2CCCCCC2)cc1	nt	nt	5.1	1.5	nt
O=C(Nc1ccc(O)c(-c2nc3ccccc3s2)c1)c1cc(=O)c2ccccc2o1	-13.2	119.8	9.3	-0.1	3.2
C=CCC[C@@H](Cc1ccc(F)cc1)C(=O)OC[C@@H](NC(=O)[C@@H](CC=C)CC(=O)N[C@@H](CO)Cc1ccccc1)C(C)(C)C	10.3	82.8	-5.8	-7.1	nt
COc1cccc(NC(=S)NN2CCN(C)CC2)c1	-0.9	99.3	12.2*	5.7	17.2
Cc1cc(C)nc(N/N=C/c2ccccc2Cl)n1	6.2	105.4	0.2	nt	nt
CCCCOC(=O)c1ccc(NC(=O)c2c(OC)cccc2OC)cc1	9.9	91.2	9.2	1.4	0.3
CC1O[C@@H]2O[C@](O[C@H](C)CC[C@@H](C)O)(c3ccccc3)O[C@@H]2C[C@H]1O (stereo partly specified)	-5.6	97.8	-0.6	3.3	nt
COc1ccc(CN2CCC(n3nccc3NC(=O)C3CC3)CC2)cc1O	7.6	86.6	14.1*	7.0	8.3
Nc1nc(-c2ccccc2)cn1N	-8.2	104.9	11.0*	3.4	-7.3
Cc1ccc(NC(NC(=O)c2cccs2)C(Cl)(Cl)Cl)cc1 (stereo unspecified)	-0.7	85.9	-1.8	-2.5	10.0
COc1ccc(OCc2nc(N)nc(Nc3ccccc3)n2)cc1	5.6	116.9	1.3	-7.7	30.9
O=C(c1ccc(Sc2ccccc2)c([N+](=O)[O-])c1)N1CCOCC1	-3.1	113.8	16.4*	-3.8	5.0
SMILES	UBC13 polyUb	CR mimetic SO	NR3A LBD binder	dFosB activator	NALP1 inh
N#Cc1cccc(C(c2nnnn2C2CCCC2)N2CCCCCC2)c1 (stereo unspecified)	7.0	104.4	0.1	-10.8	-4.7
O=C(NC(NC(=S)Nc1ccccc1C(=O)O)C(Cl)(Cl)Cl)c1cccc([N+](=O)[O-])c1 (stereo unspecified)	-9.5	99.6	15.8*	0.7	14.9
O=C(CO/N=C/c1c(Cl)cccc1Cl)NNC(=O)c1ccc(Cl)cc1	-2.8	90.8	1.1	-0.4	nt
Nc1nc(Nc2cccc(F)c2)nc(NCc2ccco2)c1[N+](=O)[O-]	2.6	101.8	1.3	22.8*	nt
Cc1c(NC(=O)C(C)Sc2n[nH]c(N)n2)c(=O)n(-c2ccccc2)n1C (stereo unspecified)	-1.8	99.4	-8.1	2.8	38.4*
CCc1ccc2nc(NC(=O)CN3C(=O)NC4(CCCC4)C3=O)sc2c1	10.9	116.8	11.2*	0.5	nt
CCOc1ccc(Br)cc1S(=O)(=O)Nc1ccc(C(=O)Nc2ccccc2OC)cc1	-7.3	102.6	15.8*	-11.4	27.4
CCCCn1c(N)c(N(CCOC)C(=O)CCS(=O)(=O)c2ccc(Cl)cc2)c(=O)[nH]c1=O	-5.2	93.6	1.8	-9.7	nt
